Laboratory results reported in ChEMBL document CHEMBL4808148, “HDAC6 screening dataset using tau-based substrate in an enzymatic assay yields selective inhibitors and activators” (2021).
Out of some 5,600 compounds screened, about 390 (7%) showed an effect of 50% or more. Only a selection was taken, and strong results are over-represented in it overall.

Molecular target: T1, Protein deacetylase HDAC6 (Homo sapiens) (UniProt Q9UBN7)
T1 sequence (whole entry): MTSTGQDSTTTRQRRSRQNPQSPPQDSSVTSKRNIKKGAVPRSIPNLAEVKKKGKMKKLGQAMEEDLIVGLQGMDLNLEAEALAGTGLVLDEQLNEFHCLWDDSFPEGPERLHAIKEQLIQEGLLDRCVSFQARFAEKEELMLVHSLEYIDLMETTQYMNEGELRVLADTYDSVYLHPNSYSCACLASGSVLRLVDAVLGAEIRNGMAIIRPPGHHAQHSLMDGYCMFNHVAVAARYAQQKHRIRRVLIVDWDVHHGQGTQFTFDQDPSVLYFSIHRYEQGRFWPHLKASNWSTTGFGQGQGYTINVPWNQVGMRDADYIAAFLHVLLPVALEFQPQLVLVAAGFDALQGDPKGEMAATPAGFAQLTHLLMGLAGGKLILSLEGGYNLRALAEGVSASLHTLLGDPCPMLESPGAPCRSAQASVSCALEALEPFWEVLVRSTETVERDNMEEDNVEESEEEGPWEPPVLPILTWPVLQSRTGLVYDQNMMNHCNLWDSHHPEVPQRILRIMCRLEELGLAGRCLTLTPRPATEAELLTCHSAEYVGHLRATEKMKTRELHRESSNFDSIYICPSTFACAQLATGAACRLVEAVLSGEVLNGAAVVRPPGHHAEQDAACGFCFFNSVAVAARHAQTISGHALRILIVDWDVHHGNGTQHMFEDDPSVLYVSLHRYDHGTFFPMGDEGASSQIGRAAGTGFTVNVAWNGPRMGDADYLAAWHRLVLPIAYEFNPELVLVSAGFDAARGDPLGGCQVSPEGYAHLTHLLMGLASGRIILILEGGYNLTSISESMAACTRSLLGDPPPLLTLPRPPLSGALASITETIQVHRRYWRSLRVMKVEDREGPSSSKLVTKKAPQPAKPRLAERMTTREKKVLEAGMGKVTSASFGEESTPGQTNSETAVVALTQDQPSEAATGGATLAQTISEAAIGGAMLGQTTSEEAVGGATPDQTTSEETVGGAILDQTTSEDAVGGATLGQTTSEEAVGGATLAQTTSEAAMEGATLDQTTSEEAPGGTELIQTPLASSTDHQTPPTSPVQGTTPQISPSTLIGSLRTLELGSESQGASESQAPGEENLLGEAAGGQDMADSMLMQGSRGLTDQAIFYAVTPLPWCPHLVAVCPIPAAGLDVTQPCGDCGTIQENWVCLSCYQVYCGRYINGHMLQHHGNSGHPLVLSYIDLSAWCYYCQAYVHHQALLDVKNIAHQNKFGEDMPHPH
Details: at 10 µM

SMILES | inhibition [%]
Cc1ccc(OCCSc2ncccn2)c(Br)c1 | 99.3
CN1CCc2cccc3c2[C@H]1Cc1ccc(O)c(O)c1-3 | -6.04
CCn1cc(C(=O)O)c(=O)c2ccc(-c3ccncc3)cc21 | 30.6
CN1C(CSCC(F)(F)F)Nc2cc(Cl)c(S(N)(=O)=O)cc2S1(=O)=O (stereo unspecified) | 11.5
O=c1oc2cc(O)ccc2s1 | 15.3
CC(O)CCCCn1c(=O)c2c(ncn2C)n(C)c1=O (stereo unspecified) | 14.8
O=C1CNC(=O)CN1 | 16.6
CCCCCCCCCCCCCCCCCCCCCCCCCCCCO | 3.55
O=C(NC1Cc2ccccc2N(C[C@@H](O)CO)C1=O)c1cc2cc(Cl)sc2[nH]1 (stereo partly specified) | -2.31
O=C(N[C@@H](Cc1c[nH]c2ccccc12)C(=O)O)c1ccc(Cl)cc1 | 21.4
N[C@@]1(C(=O)O)CS(=O)(=O)[C@H]2[C@H](C(=O)O)[C@H]21 | 9.11
NC1(c2ccc(-c3nc4ccn5c(=O)[nH]nc5c4cc3-c3ccccc3)cc2)CCC1 | 12.5
NCC(O)(CS(=O)(=O)O)c1ccc(Cl)cc1 (stereo unspecified) | -2.67
COc1cc(C(=O)NCc2ccc(OCCN(C)C)cc2)cc(OC)c1OC | 6.33
Cn1c(=O)c2c(ncn2CC(=O)Nc2ccc(-c3ccccc3)nn2)n(C)c1=O | 41.8
CCCCCCCCCCCCCCCC(=O)N[C@@H](CCC(=O)NCCCC[C@H](NC(=O)[C@H](C)NC(=O)[C@H](C)NC(=O)[C@H](CCC(N)=O)NC(=O)CNC(=O)[C@H](CCC(=O)O)NC(=O)[C@H](CC(C)C)NC(=O)[C@H](Cc1ccc(O)cc1)NC(=O)[C@H](CO)NC(=O)[C@H](CO)NC(=O)[C@@H](NC(=O)[C@H](CC(=O)O)NC(=O)[C@H](CO)NC(=O)[C@@H](NC(=O)[C@H](Cc1ccccc1)NC(=O)[C@@H](NC(=O)CNC(=O)[C@H](CCC(=O)O)NC(=O)[C@H](C)NC(=O)[C@@H](N)Cc1cnc[nH]1)[C@@H](C)O)[C@@H](C)O)C(C)C)C(=O)N[C@@H](CCC(=O)O)C(=O)N[C@@H](Cc1ccccc1)C(=O)N[C@H](C(=O)N[C@@H](C)C(=O)N[C@@H](Cc1c[nH]c2ccccc12)C(=O)N[C@@H](CC(C)C)C(=O)N[C@H](C(=O)N[C@@H](CCCNC(=N)N)C(=O)NCC(=O)N[C@@H](CCCNC(=N)N)C(=O)NCC(=O)O)C(C)C)[C@@H](C)CC)C(=O)O | 102

SMILES | inhibition [%]
O=C(Nc1ccc(Oc2ccc(Cl)cn2)c(Cl)c1)c1ccccn1 | 44.2
COc1ccc2cc([C@H](C)C(=O)O)ccc2c1 | -2.33
COc1ccc(/C=C\CCCCOc2ccc(C(=O)c3cccc(C(=O)O)c3)cc2CCC(=O)O)cc1 | -0.99
C#CC1(O)CC[C@H]2[C@@H]3CCC4=CC(=O)CC[C@@H]4[C@H]3CC[C@@]21CC (stereo partly specified) | 41
O=c1n(CC2CO2)c(=O)n(CC2CO2)c(=O)n1CC1CO1 (stereo unspecified) | 21.5
O=C(/C=C/C=C/c1ccc2c(c1)OCO2)N1CCCCC1 | 115
Nc1ccc(-c2nc3ccc(-c4nc5ccc(N)cc5[nH]4)cc3[nH]2)cc1 | 61.9
CCOC(=O)Nc1ccc2c(c1)N(C(=O)CCN1CCOCC1)c1ccccc1S2 | -0.7
NC(=O)Nc1cc(-c2cccc(F)c2)sc1C(=O)N[C@H]1CCCNC1 | 8.78
Nc1nc2ccc(OC(F)(F)F)cc2s1 | 72.9
Nc1cc2c3ccccc3ccc2c2ccccc12 | 96
O=C(O)CN(CCN(CC(=O)O)CC(=O)O)CC(=O)O | -8.06
COc1ccccc1N1CCN(CCn2c(=O)[nH]c3c([nH]c4ccccc43)c2=O)CC1 | 3.49
COc1cc(OC)cc(N(CCNC(C)C)c2ccc3ncc(-c4cnn(C)c4)nc3c2)c1 | -0.23
OCCNCCCOc1cccc(Cl)c1Cl | 15.6
